# Results taken from PubChem BioAssay.
# Several values for one entry are separate records, joined by “and”; a condition that tells them apart may be missing. Equal values may be shown once. Activity calls are given as the source filed them. Unless noted, how the calls were made is not given here.
# Columns and labels:
# [1] = stimulators of nuclear beta-catenin in C2C12, primary screen, imaging, WNT3A-conditioned medium, mouse C2C12, NPC library (AID 1117326; in the data active means nuclear beta-catenin stimulation mostly above about 4.2%, no sharp cut-off; inactive means mostly below about 10%); conditions: stronger effect = higher value
# [2] = stimulators of insulin release from INS-1E, primary screen, cell-based, 5 mM glucose, NPC library (AID 1117329;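 active means compound raises insulin release from rat beta cells at 5 mM glucose, no numeric limit stated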); conditions: rat INS-1E insulin secretion, at 10 µM, stronger effect = higher value
# [3] = growth inhibition of GSK3B-pretreated HCT116 cells – cell-based, CellTiter-Glo, 0.2 to 20 µM (AID 1117336;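 active means compounds lowering colon cancer cell viability after pretreatment blocking the GSK3B kinase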); conditions: HCT116 viability after GSK3B inhibitor, at 20 µM, stronger effect = higher value
# [4] = inhibition of endothelial tube formation, primary screen, imaging, VEGF stimulated, CD31 staining, tube area, NPC library (AID 1117340;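 active means compound that reduces growth-factor-driven endothelial tube area in a mixed cell culture, no cutoff stated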); conditions: VEGF-stimulated ADSC/ECFC co-culture, at 10 µM, stronger effect = higher value
# [5] = glucagon-like peptide 1 release enhancers, primary assay, NCI-H716 cell line, NPC library (AID 1117341;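 active means compound raises GLP1 secretion from the human gut endocrine cells, with no numeric limit stated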); conditions: NCI-H716 cells, at 10 µM, stronger effect = higher value
# [6] = HCT116 colon cancer cell growth inhibition, primary screen, CellTiter-Glo luminescence, NPC library (AID 1117342;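 active means compounds that lower survival of HCT116 colon cancer cells in the luminescence readout, no numeric limit stated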); conditions: at 20 µM (top of the series)
# [7] = CellTiter-Glo luminescent readout of SW480 viability loss, NPC library primary (AID 1117343;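 active means compounds that lower viability of the colon cancer cells in the luminescence readout, with no numeric limit stated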); conditions: CellTiter-Glo luminescence; at 20 µM (top of the series)
# [8] = decreased DLD-1 cellular survival, CellTiter-Glo luminescent readout, NPC compound collection, primary HTS (AID 1117346;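 active means compounds that lower survival of DLD-1 colon cancer cells in the luminescence readout, no cutoff given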); conditions: DLD-1 viability, CellTiter-Glo luminescence; at 20 µM (top of the series)
# [9] = molecular target: 6-phosphogluconate dehydrogenase, decarboxylating (Homo sapiens) (UniProt P52209); experiment: 6PGD enzyme inhibitors, primary screen, biochemical, human, recombinant enzyme, NADPH absorbance (AID 1159550;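 active means at least 20% inhibition of 6-phosphogluconate dehydrogenase activity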); conditions: recombinant 6PGD, NADPH absorbance 341 nm; at 10 µM; stronger effect = higher value
# [10] = differential killing of epithelial or mesenchymal cells, primary screen, imaging, PC-3E GFP, TEM4-18 mCherry, co-culture (AID 1345086;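 active means compounds killing one labelled cell type while sparing the other, by normalised counts and ratio limits, not self-fluorescent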;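 on all read-outs here: cells exposed to compound for 72 h before imaging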;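 on red/green cell ratio (normalised): normalised mesenchymal count divided by normalised epithelial count so high means epithelial killing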); conditions: imaging cell counts, at 1 µM; for red/green cell ratio (normalised): actives lie on both sides
# [11] = test system: Aerobactin synthetase IucA (Klebsiella pneumoniae hvKP1); experiment: Biochemical IucA enzyme inhibition primary screen of the Spectrum library (AID 1346200); conditions: malachite green pyrophosphate, A620, at 8 µM, stronger effect = lower value;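 further: 100% = wells without compound and 0% = wells lacking enzyme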
# [12] = test system: Aerobactin synthetase IucA (Klebsiella pneumoniae, hypervirulent); experiment: IucA enzyme inhibition, biochemical, LOPAC library, absorbance readout (AID 1346212); conditions: IucA enzyme assay, absorbance (OD) readout; stronger effect = lower value;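 tested at 8 µM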;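 further: 100% = no compound wells and 0% = no enzyme wells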
# [13] = survival rescue of mitochondrial mutant cells in low glucose, primary screen, MELAS cybrids, Rieske KO mouse fibroblasts, CellTiter-Glo (AID 1508586;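 active means mean z-score across replicates of 1.96 or higher in either the MELAS or the Rieske mutant cell line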;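 further: z relative to plate mean and SD of compound and empty wells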)
# [14] = molecular target: NAD(+) hydrolase SARM1 (Homo sapiens) (UniProt Q6SZW1); experiment: SARM1 TIR NADase inhibitors, cell lysate, NAD-Glo luminescence (AID 1508614;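 active means compound whose remaining NAD level is above about 45 nM, limit read from the data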); conditions: SAM-TIR HEK293T lysate NADase, at 1 µM, stronger effect = higher value
# [15] = molecular target: Mitogen-activated protein kinase 7 (Homo sapiens) (UniProt Q13164); experiment: ERK5 transactivation activators in reporter cells, primary screen, cell-based, HTS (AID 1508626;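 active means luciferase signal above three times the same-plate solvent-only control wells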;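 further: luciferase driven by Gal4-ERK5 fusion binding five Gal4 sites before minimal TATA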); conditions: HeLa Gal4-ERK5 transactivation, 18 h, at 5 µM, stronger effect = higher value
# [16] = viability rescue of complex I mutant cybrids, primary screen, cell-based, galactose medium, ATP luminescence (AID 1645843;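 active means z-score of at least 1.8 in each of two replicates, scored against plate mean and spread of sample wells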;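 further: positive z means more ATP and so rescue of galactose-driven cybrid death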); conditions: complex I mutant cybrid cells, 72 h, stronger effect = higher value
# [17] = sensitizers of A549 cells to miR-34 induction, primary screen, imaging, A549 dox-inducible miR-34, nuclei and caspase counts (AID 1347080;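 active means compounds whose cell count with miR-34 switched on is under 0.7 times the count with it off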); conditions: A549 miR-34 inducible, Hoechst nuclei count, 48 h
# [18] = hESC survival regulators, cell-based (AID 493140); conditions: human embryonic stem cell survival screen; stronger effect = higher value;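 further: cells exposed to compounds for four days before counting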
# [19] = liver-stage malaria parasite growth inhibition, primary screen, cell-based, HepG2, luciferase luminescence, HepG2 viability (AID 624349; in the data active means parasite load remaining mostly below about 12%, no sharp cut-off; inactive means mostly above about 10%;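 further: 100% = mean of DMSO negative control wells on the same plate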); conditions: P. berghei liver stage in HepG2, luciferase luminescence, concentration not given here; parasite load remaining: stronger effect = lower value; viability: measured here: HepG2 viability without parasites
# [20] = measured here: epithelial PC-3E GFP cell survival
# [21] = measured here: mesenchymal TEM4-18 mCherry cell survival
# [22] = MELAS cybrid survival, CellTiter-Glo 48 h, stronger effect = higher value
# [23] = Rieske KO mouse fibroblast survival, CellTiter-Glo 72 h
# [24] = measured here: relative caspase fold change +Dox/-Dox
# [25] = measured here: total cells with miR-34 induction, stronger effect = lower value
# [26] = measured here: total cells without miR-34 induction
# NAD(+) hydrolase SARM1 (Homo sapiens), sequence (Q6SZW1 whole entry, looked up, the tested form may be a part): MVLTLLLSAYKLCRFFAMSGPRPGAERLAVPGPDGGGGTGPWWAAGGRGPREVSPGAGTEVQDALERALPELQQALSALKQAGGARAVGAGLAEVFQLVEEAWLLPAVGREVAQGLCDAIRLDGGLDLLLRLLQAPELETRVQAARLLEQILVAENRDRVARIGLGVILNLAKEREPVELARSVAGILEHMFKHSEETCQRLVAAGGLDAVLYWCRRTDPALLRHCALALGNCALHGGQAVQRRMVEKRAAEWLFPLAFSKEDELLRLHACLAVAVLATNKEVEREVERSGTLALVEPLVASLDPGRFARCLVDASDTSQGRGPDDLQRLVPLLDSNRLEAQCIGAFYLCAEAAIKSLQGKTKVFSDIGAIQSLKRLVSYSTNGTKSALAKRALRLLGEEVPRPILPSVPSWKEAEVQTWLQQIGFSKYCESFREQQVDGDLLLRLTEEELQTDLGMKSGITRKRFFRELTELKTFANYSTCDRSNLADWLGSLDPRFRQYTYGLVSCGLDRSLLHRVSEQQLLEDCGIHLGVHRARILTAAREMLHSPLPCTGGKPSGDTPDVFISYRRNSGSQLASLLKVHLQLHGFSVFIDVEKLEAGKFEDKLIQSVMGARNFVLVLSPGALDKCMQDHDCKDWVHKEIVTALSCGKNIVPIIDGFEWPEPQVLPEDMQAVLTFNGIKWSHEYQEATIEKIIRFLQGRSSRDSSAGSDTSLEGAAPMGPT
# 6-phosphogluconate dehydrogenase, decarboxylating (Homo sapiens), sequence (P52209 whole entry, looked up): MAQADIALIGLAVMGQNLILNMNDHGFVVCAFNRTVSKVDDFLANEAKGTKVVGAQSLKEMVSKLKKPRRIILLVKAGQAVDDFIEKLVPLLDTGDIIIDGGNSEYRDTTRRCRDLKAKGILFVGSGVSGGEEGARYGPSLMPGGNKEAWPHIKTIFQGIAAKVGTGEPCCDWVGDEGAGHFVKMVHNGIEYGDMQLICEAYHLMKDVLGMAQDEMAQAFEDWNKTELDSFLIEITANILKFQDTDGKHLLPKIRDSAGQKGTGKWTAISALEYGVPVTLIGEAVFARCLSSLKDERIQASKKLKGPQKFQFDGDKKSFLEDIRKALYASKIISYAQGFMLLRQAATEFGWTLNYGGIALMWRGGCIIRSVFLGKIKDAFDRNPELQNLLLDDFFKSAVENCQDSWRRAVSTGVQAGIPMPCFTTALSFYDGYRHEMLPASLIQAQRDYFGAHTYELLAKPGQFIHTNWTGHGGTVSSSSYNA
# Mitogen-activated protein kinase 7 (Homo sapiens), sequence (Q13164 whole entry, looked up, the tested form may be a part): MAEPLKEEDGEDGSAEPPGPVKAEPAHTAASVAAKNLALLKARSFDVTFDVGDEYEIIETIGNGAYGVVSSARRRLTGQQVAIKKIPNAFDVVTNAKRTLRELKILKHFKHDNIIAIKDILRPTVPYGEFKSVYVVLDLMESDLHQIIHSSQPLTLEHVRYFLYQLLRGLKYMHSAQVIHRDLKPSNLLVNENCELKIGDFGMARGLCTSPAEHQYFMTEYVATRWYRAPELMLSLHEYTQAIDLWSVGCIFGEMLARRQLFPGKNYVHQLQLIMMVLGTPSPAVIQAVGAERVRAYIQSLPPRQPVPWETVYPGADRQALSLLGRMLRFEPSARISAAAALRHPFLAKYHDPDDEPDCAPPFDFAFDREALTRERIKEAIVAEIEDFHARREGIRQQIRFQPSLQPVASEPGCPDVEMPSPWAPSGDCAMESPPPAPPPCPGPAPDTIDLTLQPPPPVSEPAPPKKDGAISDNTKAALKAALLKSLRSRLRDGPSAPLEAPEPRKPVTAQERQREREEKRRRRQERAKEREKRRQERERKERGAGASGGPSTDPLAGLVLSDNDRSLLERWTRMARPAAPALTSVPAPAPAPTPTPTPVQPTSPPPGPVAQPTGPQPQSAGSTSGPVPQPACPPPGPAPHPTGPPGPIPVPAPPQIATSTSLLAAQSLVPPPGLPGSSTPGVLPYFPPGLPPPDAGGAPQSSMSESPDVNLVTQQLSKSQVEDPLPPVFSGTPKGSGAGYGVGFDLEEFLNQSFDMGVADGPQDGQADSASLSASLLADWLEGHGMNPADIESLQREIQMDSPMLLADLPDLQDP
smiles,measurement,setting,value
O=P1(N(CCCl)CCCl)NCCCO1 (centres undefined),nuclear beta-catenin stimulation,[1]; at 10 µM,1% (inactive)
same,nuclear beta-catenin stimulation,"[1]; stimulation, at 2 µM",0.9%
same,insulin secretion stimulation,[2],-1% (inactive)
same,viability decrease,[3],-1.15% (inactive)
same,tube area decrease,[4],16.1% (inactive)
same,GLP1 secretion stimulation,[5],1.6% (inactive)
same,inhibition of viability,[6],-24.2% (inactive)
same,viability decrease (inhibition),[7],101% (active)
same,viability decrease (inhibition),[8],-8.15% (inactive)
same,inhibition,[9],-5.23% (inactive)
same,red/green cell ratio (normalised),[10],1.26 (inactive)
same,normalised cell number,[10]; [20],1.18
same,normalised cell number,[10]; [21],1.48
same,activity remaining,[11],120% (inactive)
same,remaining activity,[12],112% (inactive)
same,z-score,[13]; [22],0.187 (inactive) and -0.193 (inactive)
same,z-score,[13]; [23],-0.0217 and -1.38
same,remaining NAD,[14],10 nM (inactive)
same,luciferase signal,[15],84 AU (inactive)
same,z-score,[16],0.055 (inactive) and 0.19 (inactive) and -0.255 (inactive)
NCCc1ccc(O)cc1,nuclear beta-catenin stimulation,[1]; at 10 µM,-0.5% (inactive)
same,nuclear beta-catenin stimulation,"[1]; stimulation, at 2 µM",1.3%
same,insulin secretion stimulation,[2],1.8% (inactive)
same,viability decrease,[3],4.6% (inactive)
same,tube area decrease,[4],-10% (inactive)
same,GLP1 secretion stimulation,[5],-1.8% (inactive)
same,inhibition of viability,[6],9.07% (inactive)
same,viability decrease (inhibition),[7],5.3% (inactive)
same,viability decrease (inhibition),[8],-2.9% (inactive)
same,inhibition,[9],-11.3% (inactive)
same,red/green cell ratio (normalised),[10],0.8 (inactive)
same,normalised cell number,[10]; [20],1.04
same,normalised cell number,[10]; [21],0.83
same,activity remaining,[11],108% (inactive)
same,remaining activity,[12],98.4% (inactive)
same,fold change,"[17]; stronger effect = lower value, cell number ratio, induced over uninduced",0.965 (inactive)
same,fold change,[17]; [24],1.32
same,cell count,[17]; [25],10000
same,cell count,[17]; [26],10400
same,luciferase signal,[15],52 AU (inactive)
same,z-score,[16],0.68 (inactive)
COc1ccc(Cc2nccc3cc(OC)c(OC)cc23)cc1OC,survival,[18],5.5 (inactive)
same,nuclear beta-catenin stimulation,[1]; at 10 µM,1.4% (inactive)
same,nuclear beta-catenin stimulation,"[1]; stimulation, at 2 µM",-0.3%
same,insulin secretion stimulation,[2],-2.5% (inactive)
same,viability decrease,[3],54.7% (active)
same,tube area decrease,[4],59.3% (active)
same,GLP1 secretion stimulation,[5],2.3% (inactive)
same,inhibition of viability,[6],39.8% (inactive)
same,viability decrease (inhibition),[7],112% (active)
same,viability decrease (inhibition),[8],14.5% (inactive)
same,inhibition,[9],-8.16% (inactive)
same,red/green cell ratio (normalised),[10],0.84 (inactive)
same,normalised cell number,[10]; [20],1
same,normalised cell number,[10]; [21],0.83
same,activity remaining,[11],114% (inactive)
same,remaining activity,[12],119% (inactive)
same,fold change,[17]; stronger effect = lower value,1.24 (inactive) and 0.81 (inactive) and 0.838 (inactive)
same,fold change,[17]; [24],0.505 and 1.57 and 3.09
same,cell count,[17]; [25],7270 and 6810 and 7780
same,cell count,[17]; [26],5860 and 8410 and 9280
same,z-score,[13]; [22],0.889 (inactive)
same,z-score,[13]; [23],0.124
same,remaining NAD,[14],10 nM (inactive)
same,luciferase signal,[15],24 AU (inactive)
same,z-score,[16],-1.28 (inactive)
CC(C)(C)NCC(O)c1cc(Cl)c(N)c(Cl)c1 (centres undefined),survival,[18],11.5 (inactive)
same,parasite load remaining,[19],72.5% (inactive) and 86% (inactive) and 37.5% (inactive)
same,viability,[19],109% and 74.6% and 102%
same,nuclear beta-catenin stimulation,[1]; at 10 µM,0% (inactive)
same,nuclear beta-catenin stimulation,"[1]; stimulation, at 2 µM",1.4%
same,insulin secretion stimulation,[2],3.8% (inactive)
same,viability decrease,[3],-1.4% (inactive)
same,tube area decrease,[4],13.7% (inactive)
same,GLP1 secretion stimulation,[5],0.6% (inactive)
same,inhibition of viability,[6],24.9% (inactive)
same,viability decrease (inhibition),[7],15.4% (inactive)
same,viability decrease (inhibition),[8],10.4% (inactive)
same,inhibition,[9],-5.11% (inactive)
same,red/green cell ratio (normalised),[10],1.04 (inactive)
same,normalised cell number,[10]; [20],1.05
same,normalised cell number,[10]; [21],1.09
same,activity remaining,[11],115% (inactive)
same,fold change,[17]; stronger effect = lower value,0.844 (inactive) and 0.889 (inactive)
same,fold change,[17]; [24],1.23 and 1.3
same,cell count,[17]; [25],8390 and 9780
same,cell count,[17]; [26],9940 and 11000
same,z-score,[13]; [22],0.503 (inactive) and 0.285 (inactive)
same,z-score,[13]; [23],0.0878 and 0.551
same,remaining NAD,[14],10 nM (inactive)
same,luciferase signal,[15],44 AU (inactive)
same,z-score,[16],0.41 (inactive)
CCCCCCCCC(=O)NCc1ccc(O)c(OC)c1,nuclear beta-catenin stimulation,[1]; at 10 µM,2.1% (inactive)
same,nuclear beta-catenin stimulation,"[1]; stimulation, at 2 µM",1.1%
same,insulin secretion stimulation,[2],-0.6% (inactive)
same,viability decrease,[3],4.5% (inactive)
same,tube area decrease,[4],21.4% (inactive)
same,GLP1 secretion stimulation,[5],4% (inactive)
same,inhibition of viability,[6],1.8% (inactive)
same,viability decrease (inhibition),[7],49.7% (inactive)
same,viability decrease (inhibition),[8],11.7% (inactive)
same,inhibition,[9],-12.3% (inactive)
same,activity remaining,[11],92.7% (inactive)
same,remaining NAD,[14],10 nM (inactive)
same,luciferase signal,[15],52 AU (inactive)
CC(=O)[O][Hg][c]1ccccc1,parasite load remaining,[19],3.54% (inactive) and -0.265% (inactive)
same,viability,[19],23.1% and 0.225%
same,nuclear beta-catenin stimulation,[1]; at 10 µM,14.5% (inactive)
same,nuclear beta-catenin stimulation,"[1]; stimulation, at 2 µM",13.2%
same,insulin secretion stimulation,[2],15.9% (inactive)
same,viability decrease,[3],103% (active)
same,tube area decrease,[4],110% (active)
same,GLP1 secretion stimulation,[5],49.8% (active)
same,inhibition of viability,[6],103% (active)
same,viability decrease (inhibition),[7],144% (active)
same,viability decrease (inhibition),[8],105% (active)
same,inhibition,[9],-9.01% (inactive)
same,activity remaining,[11],-6.18% (active)
same,fold change,[17]; stronger effect = lower value,0.775 (inactive)
same,fold change,[17]; [24],1.65
same,cell count,[17]; [25],334
same,cell count,[17]; [26],432
same,remaining NAD,[14],63 nM (active)
same,luciferase signal,[15],32 AU (inactive)
CCC1(CC)C(=O)C=CNC1=O,survival,[18],10.8 (inactive)
same,parasite load remaining,[19],98.5% (inactive) and 80.5% (inactive)
same,viability,[19],103% and 91.2%
same,nuclear beta-catenin stimulation,[1]; at 10 µM,-0.7% (inactive)
same,nuclear beta-catenin stimulation,"[1]; stimulation, at 2 µM",-1.5%
same,insulin secretion stimulation,[2],0.8% (inactive)
same,viability decrease,[3],-18% (inactive)
same,tube area decrease,[4],-3.8% (inactive)
same,GLP1 secretion stimulation,[5],-1.4% (inactive)
same,inhibition of viability,[6],-8.6% (inactive)
same,viability decrease (inhibition),[7],4.3% (inactive)
same,viability decrease (inhibition),[8],-15.1% (inactive)
same,inhibition,[9],8.27% (inactive)
same,red/green cell ratio (normalised),[10],0.86 (inactive)
same,normalised cell number,[10]; [20],1.13
same,normalised cell number,[10]; [21],0.97
same,activity remaining,[11],115% (inactive)
same,fold change,[17]; stronger effect = lower value,0.859 (inactive)
same,fold change,[17]; [24],1.13
same,cell count,[17]; [25],8380
same,cell count,[17]; [26],9750
same,z-score,[13]; [22],0.0321 (inactive)
same,z-score,[13]; [23],-1.05
same,remaining NAD,[14],10 nM (inactive)
same,luciferase signal,[15],36 AU (inactive)
Clc1ccc(C(OCCN2CCCCC2)c2ccccc2)cc1 (centres undefined),survival,[18],3.58 (inactive)
same,parasite load remaining,[19],32.6% (inactive) and 77.7% (inactive)
same,viability,[19],91.9% and 79.6%
same,nuclear beta-catenin stimulation,[1]; at 10 µM,3.4% (inactive)
same,nuclear beta-catenin stimulation,"[1]; stimulation, at 2 µM",2.6%
same,insulin secretion stimulation,[2],11.4% (inactive)
same,viability decrease,[3],-162% (inactive)
same,tube area decrease,[4],4.5% (inactive)
same,GLP1 secretion stimulation,[5],7.9% (inactive)
same,inhibition of viability,[6],25.5% (inactive)
same,viability decrease (inhibition),[7],72.3% (active)
same,viability decrease (inhibition),[8],26.4% (inactive)
same,inhibition,[9],14.2% (inactive)
same,red/green cell ratio (normalised),[10],0.83 (inactive)
same,normalised cell number,[10]; [20],1.02
same,normalised cell number,[10]; [21],0.85
same,activity remaining,[11],103% (inactive)
same,fold change,[17]; stronger effect = lower value,0.822 (inactive)
same,fold change,[17]; [24],1.27
same,cell count,[17]; [25],7820
same,cell count,[17]; [26],9510
same,z-score,[13]; [22],-1.82 (inactive)
same,z-score,[13]; [23],-0.41
same,remaining NAD,[14],10 nM (inactive)
same,luciferase signal,[15],180 AU (active)
